High-throughput results (PubChem)
Rows were chosen to be rich in hits. Some 2.1% of all compounds tested hit in one or more screens of this group.
IL1B NFkB pot – enhances IL-1B driven NFkB nuclear translocation | HUVEC IL-1B NFkB p65 nuclear translocation imaging | activation, % at 2 µM | hit rate 0.3% among 94,000 | AID 819;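 active means activation above 40%, about the mean plus 3 SD, also judged a hit on visual image review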;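 further: percent activation is computed from the nuclear over cytoplasmic p65 intensity ratio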
HUVEC tox IL1B – HUVEC cytotoxicity counter-screen, IL-1B stimulated. HUVEC cell count loss, Hoechst imaging. cell count reduction, % at 2 µM. hit rate 0.41% among 94,000;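 active means cell count reduction more than 3 SD above the screen-wide mean, cut at about 70% in these data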
Measles CPE – protection of cells from measles virus; Measles virus-infected cells, CPE protection, absorbance; protection (pct of control), % at 4 µM; hit rate 1.5% among 140,000; AID 841; in the data active means protection mostly above about 24%, no sharp cut-off; inactive means mostly below about 26%
IL1B NFkB inh – blocks IL-1B driven NFkB nuclear translocation in HUVEC cells. HUVEC IL-1B NFkB p65 nuclear translocation imaging. inhibition, % at 2 µM. hit rate 0.43% among 94,000;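 active means inhibition above about 30% together with a positive call from visual inspection of the well image, limit read from the data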;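 further: nuclear over cytoplasmic p65 intensity ratio measured by imaging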
Numbers stand for hits; . = inactive; / = no result shown.

SMILES	IL1B NFkB pot	HUVEC tox IL1B	Measles CPE	IL1B NFkB inh
CCCS(=O)(=O)C(=C(Nc1ccccc1)Nc1ccccc1)S(=O)(=O)CCC	.	.	.	.
Cc1ccc(Oc2ccc(-c3nc(N)nc(N)n3)cc2)cc1	.	86	.	97
CCCNS(=O)(=O)c1ccc(Oc2ncc(C(F)(F)F)cc2Cl)cc1	.	.	.	.
Cc1noc(C)c1COC(=O)COc1ccc2c(C)cc(=O)oc2c1	.	.	39	.
CSc1nc2nc3c(c(=O)n2[nH]1)CCCC3	.	.	.	.
Cc1[nH]nc2c1C1(CCN(C(=O)c3ccccc3)CC1)C(C#N)=C(N)O2	.	.	.	.
CCOC(=O)c1sc2cc([N+](=O)[O-])cc(SCC(=O)OC)c2c1N	51	.	.	.
O=C(Nc1ccc(NC(=O)C2CC2)nc1)c1cccs1	.	.	57	.
CCOc1ccc2[nH]c(=O)c(CN(CCOC)C(=O)N3CCOCC3)cc2c1	.	.	.	.
Cc1ccc(-c2[nH]n3c(=O)c4c(nc3c2C)CCCC4)cc1	.	.	31	.
O=C(CSc1nnc(C2CC2)n1-c1ccccc1)Nc1ccc(N2CCOCC2)cc1	.	.	39	.
Cc1c(-c2ccccc2)[nH]n2c(=O)c3c(nc12)CCCC3	/	/	.	/
O=C(CN1C(=O)C2C3C=CC(C3)C2C1=O)NCc1ccc2c(c1)OCO2 (stereo not given)	.	.	.	.
Cc1ccc(S(=O)(=O)/N=C(/Nc2c(C)n(C)n(-c3ccccc3)c2=O)c2ccccc2)cc1	/	/	.	/
CCCCCC(=O)N/N=C/c1ccc([N+](=O)[O-])o1	.	93	.	.
Cc1ccc(-n2c(C)cc(-c3csc(N)n3)c2C)cc1	/	/	52	/
CCOC(=O)c1ccc(NC(=O)CCc2nc(-c3cccc(C)c3)no2)cc1	.	87	.	99
COc1cc(NC(=O)Cc2cccs2)cc(OC)c1	.	.	34	.
CCOC(=O)c1[nH]c(=O)[nH]c1CSc1nc(C)cc(C)n1	.	.	.	.
NC(=O)c1cc2ccc(O)cc2oc1=Nc1ccccc1	/	/	30	/
CCNc1oc(COc2cccc(C)c2)nc1C#N	.	.	38	.
Cc1cc(C(=O)CSc2nc3ccccc3[nH]2)c(C)n1CC1CCCO1 (stereo not given)	.	.	39	.
O=C(Nc1ccc2c(c1)OCO2)C1(S(=O)(=O)c2ccc(Cl)cc2)CC1	.	.	.	.
O=C(COc1ccccc1)NNC(=O)c1cccs1	/	/	.	/
CCc1c(C)sc(NC(=O)c2ccco2)c1C(=O)N1CCCCC1	.	.	38	.
SMILES	IL1B NFkB pot	HUVEC tox IL1B	Measles CPE	IL1B NFkB inh
O=C(O)CN1C(=O)Nc2ccc(Br)cc2C1c1ccccc1 (stereo not given)	/	/	39	/
CCOC(=O)CC(=O)CSc1ncnc2c1oc1ccccc12	.	.	.	.
Cc1cccc(C)c1-n1nnnc1C1(Nc2ccccc2)CCCCC1	.	.	.	.
O=C1COc2ccccc2N1Cc1ccccc1Cl	/	/	.	/
Cc1cc(/C=C2/C(=O)NN(c3ccccc3)C2=O)c(C)n1-c1ccc(O)cc1	/	/	.	/
Nc1[nH]nc2nc(N3CCCC3)nc(-c3ccccc3)c12	/	/	.	/
O=C(O)CSc1ncnc2c1oc1ccccc12	.	.	27	.
Cc1ccc(S(=O)(=O)Nc2nncs2)cc1	55	.	.	.
COC(=O)N/N=C/c1ccc(-c2cc(Cl)ccc2Cl)o1	/	/	.	/
COc1ccnc(NCc2cccnc2)c1C#N	.	.	.	.
CCCn1c(C)cc(=O)c2cc(NC(=O)c3ccccn3)ccc21	.	.	.	.
C=CCNC(=O)c1cc(-c2ccc(Br)cc2)on1	.	.	63	.
COC(=O)c1cc(OC)c(OCc2cc(C(=O)OC)oc2C)c(OC)c1	.	89	.	.
Oc1ccc(-c2n[nH]c(=S)n2-c2ccc3c(c2)OCCO3)c(O)c1	/	/	60	/
Cc1n[nH]c(=O)nc1NCc1ccc(Cl)cc1	.	.	36	.
C=CCn1c(SCc2nc(N)nc(N(C)C)n2)nnc1-c1cccnc1	.	.	36	.
CN(C)CCSc1nnc2sc3ccccc3n12	.	.	.	.
O=C(NCc1ccco1)c1cc(-c2ccco2)on1	.	.	85	.
Cc1cc(C)c(-c2csc(NC(=O)c3n[nH]c(=O)c4ccccc34)n2)c(C)c1	/	/	62	/
C=CCOc1cccc(C2C(C(=O)c3ccc(C)o3)=C(O)C(=O)N2Cc2ccncc2)c1 (stereo not given)	.	.	.	.
N#Cc1ccc(-n2nccc2-c2cnc3n(c2=O)CCS3)cc1	.	.	41	.
O=C(NCCC1=CCCCC1)C1CCN(C(=O)c2ccc(Br)cc2)CC1	/	/	30	/
Cc1c(Nc2cc(N3CCCCCC3)c3nonc3c2[N+](=O)[O-])c(=O)n(-c2ccccc2)n1C	.	.	.	.
Cc1cccc(/C(N)=N/OC(=O)COc2ccc(Cl)c(C)c2)c1	/	/	23	/
COC(=O)c1ccccc1NC(=O)c1cc([N+](=O)[O-])nn1Cc1ccccc1	/	/	.	/
SMILES	IL1B NFkB pot	HUVEC tox IL1B	Measles CPE	IL1B NFkB inh
CS(=O)(=O)c1nc(-c2cccs2)cc(C(F)(F)F)n1	.	.	.	31
OC1C[N+]2(CCCCC2)C1	.	92	.	.
O=C(O)CCC(=O)Nc1ccc(C(=O)N2CCCCC2)cc1	.	88	.	.
O=C(NCCCc1ccccc1)c1ccccc1O	.	.	.	.
O=C1CN(c2nc(-c3ccccc3)c3cc(Cl)ccc3n2)c2ccccc2N1	/	/	40	/
O=C(CN1CCN(Cc2cccc(Cl)c2)C1=O)NCc1ccccn1	.	.	34	.
CCCNS(=O)(=O)c1ccc(OCC(=O)OC)cc1	.	.	39	.
Cc1cccc(OCc2nnc(N)s2)c1C	.	.	.	.
Cc1ccc(OCC(=O)N2CCCCC2)c(Br)c1	.	87	.	97
O=C(COC(=O)c1cccc(S(=O)(=O)N2CCc3ccccc32)c1)Nc1ccc(Cl)cn1	/	/	35	/
Cc1ccc(C(=O)N2NC(c3ccccc3F)C3C(=O)N(c4cccc(C)c4)C(=O)C32)cc1 (stereo not given)	/	/	.	/
CC(C)C(NC(=O)c1cccs1)c1nnc(SCC(=O)Nc2nccs2)n1C (stereo not given)	.	.	.	.
COc1ccc(/C=C2\SC(=S)N(NC(=O)c3csc4c3CCCC4)C2=O)cc1	.	.	.	.
CC(=O)NC(Cc1ccc(C)cc1)C(=O)NC1CCN(C(=O)c2cnccn2)CC1 (stereo not given)	43	.	.	.
Cc1nn(C)c(C)c1NC(=O)CSc1nc(C2CC2)nc2c1cnn2-c1ccccc1	.	.	62	.
C/C(Cn1nnc([N+](=O)[O-])n1)=N\NC(=O)c1ccccc1Cl	.	.	50	.
CCOC(=O)c1c(NC(=O)C2COc3ccccc3O2)sc(C(C)=O)c1C (stereo not given)	.	.	.	.
COc1ccc(C(=O)CSc2nnc(CCc3ccccc3)n2-c2ccccc2)cc1	.	.	25	.
Oc1ccccc1CNn1cnnc1	.	.	.	.
CCCC(=O)Nc1ccc(NC(=O)c2cccs2)cn1	.	.	.	.
